HIF-2a block: HIF-2a reporter inhibitors, primary screen, luminescence, 786-0 RCC cells. 786-0 RCC cells HIF-2a reporter, luciferase luminescence, overnight. 360,000 compounds, 0.72% hits. inhibition, % at 18.8 µM;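 active = inhibition of the luminescence signal of 40% or more relative to plate controls, in a single-dose primary screen at 18.75 µM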
TRPM1 prom inh: inhibitors of MITF-dependent TRPM1 promoter reporter, primary screen, cell-based, SK-MEL-5, single point, luciferase; SK-MEL-5 TRPM1 promoter luciferase, 24 h; inhibition, % at 12.5 µM; 330,000 compounds, 0.83% hits;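 active = mean inhibition across replicates of 60% or more, whatever share of single replicates reaches that level; inconclusive = some that reach 60%, reason not given; inactive = mean inhibition across replicates below 60%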
Peg3 prom inh: Peg3 promoter-driven luciferase inhibitors, primary screen, cell-based, HeLa, luciferase luminescence; 360,000 compounds, 1.7% hits; HeLa PEG-Prom luciferase reporter, overnight; inhibition, % at 20 µM; AID 588405, 2011;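 active = inhibition of at least 50% at 20 µM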
Shn3 3UTR inh: reduction of Shn3 3'UTR firefly luciferase signal, primary screen, Schnurri-3 inhibitor project, cell-based, Clone20 osteoblasts, set 2. 360,000 compounds, 0.52% hits. Clone20 osteoblast Shn3 3'UTR firefly luciferase, 24 h. inhibition, % at 12.5 µM;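 active = mean inhibition of at least 75% with every replicate also reaching 75%; inconclusive = mean inhibition at least 75% but some replicate below; inactive = mean inhibition below 75%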
CF NFkB block: inhibitors of PAF-induced NF-kB signaling, primary screen, cell-based, GFP fluorescence, uHTS. KKLEB NF-kB-GFP reporter, GFP fluorescence overnight. 360,000 compounds, 0.86% hits. inhibition, % at 5 µM;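 active = at least 50% inhibition at 5 µM, scaled per plate between neutral and stimulator controls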;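 note: PAF is a Pseudomonas aeruginosa culture filtrate used as stimulus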
KKLEB cytotox: cytotoxicity in KKLEB CF airway cells, primary screen, cytotoxicity control for CF NF-kB inhibitor project, cell-based, uHTS, fluorescence assay plates; KKLEB CF airway cells viability, ATPlite luminescence, overnight; stronger effect = lower value; cells stimulated with P. aeruginosa culture filtrate; activity change (cytotoxicity), % at 5 µM; 360,000 compounds, 0.36% hits; AID 602141, 2011;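 active = corrected activity change at or below -50% at 5 µM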
HIF-2a conf: HIF-2a reporter inhibitor retest, confirmation, luminescence, 786-0 RCC cells | HIF-2a luciferase reporter luminescence, overnight | AID 651580, 2012 | inhibition, % at 18.8 µM | 1,800 compounds, 56% hits | shares compounds with HIF-2a block;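 active = mean inhibition across four replicates of at least 40 percent at the single tested concentration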
HIF-1a cs: HIF-1a luciferase reporter signal reduction – MiaPaCa-2 cells, single concentration, counter-screen for HIF-2a inhibitor project, confirmation | shares compounds with HIF-2a block | MiaPaCa-2 HIF-1a luciferase reporter, desferoxamine, overnight | inhibition, % at 18.8 µM | 1,800 compounds, 72% hits | AID 651589, 2012;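 active = mean inhibition of the reporter signal across four replicates at the single tested dose of 50% or more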
Hits are given with their value. Most compounds without a hit are left out; they make up all but 2.8% or so of the library.

Screening Cc1ccc(S(=O)(=O)N2CCOCC2)cc1C(=O)NCc1ccccn1 returned HIF-2a block inactive, TRPM1 prom inh inactive, Peg3 prom inh inactive, Shn3 3UTR inh inactive, CF NFkB block inactive and KKLEB cytotox inactive.
For Cc1c(CCC(=O)N2CCC(C(=O)O)(c3ccccc3)CC2)c(=O)oc2cc3oc4c(c3cc12)CCCC4 the results were HIF-2a block 63, TRPM1 prom inh inactive, Peg3 prom inh inactive, Shn3 3UTR inh inactive, CF NFkB block inactive, KKLEB cytotox inactive, HIF-2a conf 78 and HIF-1a cs inactive.
O=C1C(NS(=O)(=O)c2ccc(Cl)cc2)=C(N2CCCCC2)C(=O)c2ccccc21 was read as HIF-2a block inactive, TRPM1 prom inh inactive, Peg3 prom inh inactive, Shn3 3UTR inh inactive, CF NFkB block inactive and KKLEB cytotox inactive.
Screening Oc1ccc(-c2cc(-c3ccc(O)cc3)nc(-c3ccccc3)n2)cc1 returned HIF-2a block 65.5, TRPM1 prom inh inactive, Peg3 prom inh inactive, Shn3 3UTR inh inactive, CF NFkB block inactive, KKLEB cytotox inactive, HIF-2a conf inactive and HIF-1a cs 103.9.
`Cc1cccc(CS(=O)(=O)c2ncc(Cl)c(C(=O)NCc3ccc4c(c3)OCO4)n2)c1` gave HIF-2a block 62, TRPM1 prom inh inconclusive, Peg3 prom inh 103, Shn3 3UTR inh 94, CF NFkB block 89, KKLEB cytotox inactive, HIF-2a conf 49 and HIF-1a cs inactive.
COCCN(C(=O)COC(=O)/C=C/c1ccc(Cl)c(Cl)c1)c1c(N)n(Cc2ccccc2)c(=O)[nH]c1=O was read as HIF-2a block inactive, TRPM1 prom inh inactive, Peg3 prom inh inactive, Shn3 3UTR inh inactive, CF NFkB block inactive and KKLEB cytotox inactive.
Screening COc1cc(C)ccc1N(CCCN1C(=O)c2cccc3cccc(c23)C1=O)C(=O)c1cccs1 returned HIF-2a block inactive, TRPM1 prom inh inactive, Peg3 prom inh inactive, Shn3 3UTR inh inactive, CF NFkB block inactive and KKLEB cytotox inactive.
CCCCCC[N+](C)(C)CCSSCC[N+](C)(C)CCCCCC was read as HIF-2a block inactive, TRPM1 prom inh inactive, Peg3 prom inh inactive, Shn3 3UTR inh inactive, CF NFkB block inactive and KKLEB cytotox inactive.
Screening CC(=O)OC(C)(C)/C=C/C(=O)[C@](C)(O)C1[C@H](O)C[C@@]2(C)C3CC=C4C(C=C(O[C@@H]5O[C@H](CO)[C@@H](O)[C@H](O)[C@H]5O)C(=O)C4(C)C)[C@]3(C)C(=O)C[C@]12C (stereo not given in full) returned HIF-2a block 45.8, TRPM1 prom inh inactive, Peg3 prom inh 57.5, Shn3 3UTR inh inactive, CF NFkB block 73.5, KKLEB cytotox -68.0, HIF-2a conf inactive and HIF-1a cs inactive.
For O=C(c1ccco1)N1CCN(C(c2ccccc2Cl)c2nnnn2Cc2ccco2)CC1 (stereo not given) the results were HIF-2a block inactive, TRPM1 prom inh inactive, Peg3 prom inh inactive, Shn3 3UTR inh inactive, CF NFkB block inactive and KKLEB cytotox inactive.
`CC(=O)c1ccc(S(=O)(=O)N2CCN(CC(=O)Nc3ccc(Cl)c([N+](=O)[O-])c3)CC2)cc1` gave HIF-2a block inactive, TRPM1 prom inh inactive, Peg3 prom inh inactive, Shn3 3UTR inh inactive, CF NFkB block inactive and KKLEB cytotox inactive.
`CCOC(=O)C(=Cc1cc(=O)c(OC)co1)C(=O)OCC` gave HIF-2a block 93.7, TRPM1 prom inh 98.1, Peg3 prom inh 105.6, Shn3 3UTR inh inactive, CF NFkB block 84.9, KKLEB cytotox inactive, HIF-2a conf 99.5 and HIF-1a cs 105.8.
CCOC(=O)C1CCN(C(=O)c2cccc(S(=O)(=O)NCc3ccccc3)c2)CC1 was read as HIF-2a block inactive, TRPM1 prom inh inactive, Peg3 prom inh inactive, Shn3 3UTR inh inactive, CF NFkB block inactive and KKLEB cytotox inactive.
`Cc1ccc(C)c(NC(=S)N2CCC(C(=O)c3ccc(F)cc3)CC2)c1` gave HIF-2a block inactive, Peg3 prom inh inactive, Shn3 3UTR inh inactive, CF NFkB block inactive and KKLEB cytotox inactive.
`CCN(Cc1nc2cc(Cl)ccc2c(=O)[nH]1)C(=O)c1nn(C)c(=O)c2ccccc12` gave HIF-2a block inactive, TRPM1 prom inh inactive, Peg3 prom inh inactive, Shn3 3UTR inh inactive, CF NFkB block inactive and KKLEB cytotox inactive.
Screening COC(CNC(=O)c1c[nH]c2ccc(S(=O)(=O)N(C)c3ccc(F)cc3)cc2c1=O)OC returned HIF-2a block inactive, TRPM1 prom inh inactive, Peg3 prom inh inactive, Shn3 3UTR inh inactive, CF NFkB block inactive and KKLEB cytotox inactive.
Screening Cc1ccc(/C=N/Nc2ccc3ccccc3n2)o1 returned HIF-2a block inactive, TRPM1 prom inh inactive, Peg3 prom inh inactive, Shn3 3UTR inh inactive, CF NFkB block inactive and KKLEB cytotox inactive.
CCOc1ccc(NC(=O)CSc2nc(=O)n(CCN3CCOCC3)c3c2CCCC3)cc1 was read as HIF-2a block inactive, TRPM1 prom inh inactive, Peg3 prom inh inactive, Shn3 3UTR inh inactive, CF NFkB block inactive and KKLEB cytotox inactive.
`Cc1[nH]c2ccccc2c1C(=O)CN1C(=O)NC2(CC(C)CC(C)(C)C2)C1=O` (stereo not given) gave HIF-2a block 45, TRPM1 prom inh inactive, Peg3 prom inh inactive, Shn3 3UTR inh inactive, CF NFkB block inactive, KKLEB cytotox inactive, HIF-2a conf inactive and HIF-1a cs 62.
CC1=C(C(=O)N(C)C)CC(CC(=O)NC2CCCC2)C(=O)N1CCCN1CCCC1=O (stereo not given) was read as HIF-2a block inactive, Peg3 prom inh inactive, Shn3 3UTR inh inactive, CF NFkB block inactive and KKLEB cytotox inactive.
For CS(=O)(=O)c1ncc(Cl)c(C(=O)Nc2ccc3ccccc3c2)n1 the results were HIF-2a block 94.8, TRPM1 prom inh 103.7, Peg3 prom inh 106.4, Shn3 3UTR inh 95.7, CF NFkB block 89.1, KKLEB cytotox -99.6, HIF-2a conf 97.3 and HIF-1a cs 91.5.
`Cc1nc2nc(C)n(CCN3CCOCC3)c(=O)c2c(-c2cccc([N+](=O)[O-])c2)c1C(=O)CCCCCCCCCCN1CCC(c2ccccc2)(c2ccccc2)CC1` gave HIF-2a block 84, TRPM1 prom inh 99, Peg3 prom inh 95, Shn3 3UTR inh inconclusive, CF NFkB block inactive, KKLEB cytotox inactive, HIF-2a conf inactive and HIF-1a cs 107.
COc1ccc(NC(=O)/C(Cl)=C(/Cl)S(=O)(=O)Cc2ccccc2)cn1 was read as HIF-2a block 94, TRPM1 prom inh 94, Peg3 prom inh 100, Shn3 3UTR inh 97, CF NFkB block 84, KKLEB cytotox -53, HIF-2a conf 100 and HIF-1a cs 106.
`Cc1nc2cc(-c3cccc(F)c3)nn2c(C)c1CCC(=O)N1CCN(c2ccccn2)CC1` gave HIF-2a block 72, TRPM1 prom inh inactive, Peg3 prom inh inactive, Shn3 3UTR inh inactive, CF NFkB block inactive, KKLEB cytotox inactive, HIF-2a conf 81 and HIF-1a cs 59.

From PubChem
